Experimental data reported in PubChem BioAssay (EPA / NIEHS).
The source made the active and inactive calls. The calls were made as follows: active = hit-call score of the fitted dose curve at least 0.9, where 1 is the maximum; inactive = score below 0.9.

assay: ATG_CMV_CIS: Attagene CIS-FACTORIAL HepG2 Assay for human CMV (Internal Marker) (AID 2282928); details: HepG2 CMV promoter reporter, transcription factor profiling; actives raise or lower the signal;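 also: endpoint acts as a background internal control marker rather than a target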
Procedure: ATG_CIS is a cell-based, multiplexed-readout assay that uses HepG2, a human liver cell line, with measurements taken at 24 hours after chemical dosing in a 24-well plate.ATG_CMV_CIS is one of 52 assay component(s) measured or calculated from the ATG_CIS assay. It is designed to make measurements of mRNA induction, a form of inducible reporter, as detected with fluorescence intensity signals by Reverse transcription polymerase chain reaction (RT-PCR) and Capillary electrophoresis technology.Data from the assay component ATG_CMV_CIS was analyzed into 1 assay endpoint. This assay endpoint, ATG_CMV_CIS, was analyzed with bidirectional fitting relative to DMSO as the negative control and baseline of activity. Using a type of inducible reporter, measures of mRNA for gain or loss-of-signal activity can be used to understand the background control at the transcription factor-level as they relate to the gene . Furthermore, this assay endpoint can be referred to as a secondary readout, because this assay has produced multiple assay endpoints where this one serves a background control function. To generalize the intended target to other relatable targets, this assay endpoint is annotated to the background measurement intended target family, where the subfamily is internal marker.
Human liver HepG2 cells are transiently transfected with multiple reporter transcription units (MRTUs) in 6-well plates using FuGene 6 reagent (Roche; 3 ml FuGene/1 mg DNA). The MRTU constructs are regulated by a cis-regulating element (promoter). […] A major difference between the CIS and TRANS system is that in CIS activities of endogenous TFs are measured, whereas the TRANS assay evaluates changes in activities of exogenous, chimeric NR-Gal4 proteins. […] At the end of 24 hour incubation, total RNA was isolated using TriZol reagent (Invitrogen). The isolated RNA is then reverse-transcribed using oligo(dT) primer and Mo-MLV reverse transcriptase (Invitrogen) with DNAse I (Ambion) treatment for 30 min. The one-tenth of the produced cDNA was amplified by PCR using Taq DNA polymerase (Invitrogen) and two reporter sequence-specific primers. The PCR products were fluorescently labeled by primer extension with 6-arboxyfluorescein (6-FAM) 5'-labeled reporter sequence-specific primer (2 min at 95 C, 20 s at 68 C and 10 min at 72 C) and these products were digested with 5U of HpaI (New England Biolabs) for 2h at 37 C. The fragments were purified using Qiaquick PCR columns (Qiagen), analyzed on an ABI 3130xL genetic analyzer (Applied Biosystems) with peak positions identified by using a set of X-rhodamine (ROX)-labeled MapMarker1000 molecular weight standards (BioVentures). The raw capillary electrophoresis data was processed using Attagraph software (Attagene).

SMILES | outcome | AC50
CC(C)COC(=O)CC(C(=O)OCC(C)C)S(=O)(=O)O (stereo not given) | inactive | 
Clc1cccnc1 | inactive | 
CCOc1ccc(NC(N)=O)cc1 | inactive | 
CCCC/C=C/C=C\C=O |  | 159 µM (active)
CN(C)Cc1cc(CN(C)C)c(O)c(CN(C)C)c1 | inactive | 
C[Si]1(C)O[Si](C)(C)O[Si](C)(C)O[Si](C)(C)O[Si](C)(C)O1 | inactive | 
CC1(C)C(=O)N(CO)C(=O)N1CO | inactive | 
CCCCNS(=O)(=O)c1ccc(C)cc1 | inactive | 
CCCCOC(=O)CCC(C)=O | inactive | 
CCCCCC(=O)OCC | inactive | 
C=C[Si](OCCOC)(OCCOC)OCCOC | inactive | 
OCCCc1ccccc1 | inactive | 
CC1CCC(=O)C1=O (stereo not given) | inactive | 
Cc1cc(=O)[nH]c(=O)[nH]1 | inactive | 
CC(C=O)c1ccccc1 (stereo not given) | inactive | 
COc1cc(C)ccc1O | inactive | 
NNS(=O)(=O)c1ccc(Oc2ccc(S(=O)(=O)NN)cc2)cc1 | inactive | 
CC1C(C)(C)C2=C(C(=O)CCC2)C1(C)C (stereo not given) | inactive | 
C=CCCCCCCCCC=O | inactive | 
C1CNCCN1 | inactive | 

SMILES | outcome | AC50
CCCCC/C=C\C/C=C\CCCCCCCC(=O)O | inactive | 
CC/C=C\C/C=C\C/C=C\CCCCCCCC(=O)OC | inactive | 
C=C(C)C1CC=C(C)CC1 (stereo not given) | inactive | 
O=C1CCCN1C1CCCCC1 | inactive | 
CC(C)=CCl | inactive | 
C=C(C)C(=O)OCCCCCCCCCCCC |  | 100 µM (active)
CC(=O)CC(=O)Nc1ccccc1C | inactive | 
O=C1CCCCC1C1CCCCC1 (stereo not given) | inactive | 
CC(=O)C(C)C | inactive | 
C=C(C)C1CC=C(C)C(OC(C)=O)C1 (stereo not given) | inactive | 
CC1OC(=O)C(C)OC1=O (stereo not given) | inactive | 
CC1CCC(C(C)(C)S)C(=O)C1 (stereo not given) | inactive | 
C=CC(C)(CCC=C(C)C)OC(=O)C=Cc1ccccc1 (stereo not given) |  | 84.2 µM (active)
CC(=O)c1ccc(S(=O)(=O)NC(=O)NC2CCCCC2)cc1 | inactive | 
CC(=O)OC/C=C(/C)CCC=C(C)C | inactive | 
CC=CC(=O)OCC(C)C | inactive | 
CC=C(C)C=CC=C(C)C | inactive | 
Oc1ccc(-c2ccccc2)c(Cl)c1 |  | 43.1 µM (active)
CCCCCCCC(=O)OCC(COC(=O)CCCCCCC)OC(=O)CCCCCCC | inactive | 
CC(C)CCCCCOC(=O)CS | inactive | 
